The values that follow come from PMC4336329 (PLoS ONE, 2015).

The campaign covered roughly 310,000 compounds. About 14,000 (4.5%) showed an effect of 50% or more. The effect is printed as a negative number. The entries come from a sample that favours strong results as a whole.
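Note: peak tail current of the secondary pulse compared with the same well before compound.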

The target in this test is human ether-à-go-go-related gene (hERG) potassium channel (human, UniProt Q12809). Description: primary screen, population patch clamp on CHO cells stably expressing hERG; higher = less effect of the substance.
Chain of human ether-à-go-go-related gene (hERG) potassium channel (Q12809 whole entry, looked up): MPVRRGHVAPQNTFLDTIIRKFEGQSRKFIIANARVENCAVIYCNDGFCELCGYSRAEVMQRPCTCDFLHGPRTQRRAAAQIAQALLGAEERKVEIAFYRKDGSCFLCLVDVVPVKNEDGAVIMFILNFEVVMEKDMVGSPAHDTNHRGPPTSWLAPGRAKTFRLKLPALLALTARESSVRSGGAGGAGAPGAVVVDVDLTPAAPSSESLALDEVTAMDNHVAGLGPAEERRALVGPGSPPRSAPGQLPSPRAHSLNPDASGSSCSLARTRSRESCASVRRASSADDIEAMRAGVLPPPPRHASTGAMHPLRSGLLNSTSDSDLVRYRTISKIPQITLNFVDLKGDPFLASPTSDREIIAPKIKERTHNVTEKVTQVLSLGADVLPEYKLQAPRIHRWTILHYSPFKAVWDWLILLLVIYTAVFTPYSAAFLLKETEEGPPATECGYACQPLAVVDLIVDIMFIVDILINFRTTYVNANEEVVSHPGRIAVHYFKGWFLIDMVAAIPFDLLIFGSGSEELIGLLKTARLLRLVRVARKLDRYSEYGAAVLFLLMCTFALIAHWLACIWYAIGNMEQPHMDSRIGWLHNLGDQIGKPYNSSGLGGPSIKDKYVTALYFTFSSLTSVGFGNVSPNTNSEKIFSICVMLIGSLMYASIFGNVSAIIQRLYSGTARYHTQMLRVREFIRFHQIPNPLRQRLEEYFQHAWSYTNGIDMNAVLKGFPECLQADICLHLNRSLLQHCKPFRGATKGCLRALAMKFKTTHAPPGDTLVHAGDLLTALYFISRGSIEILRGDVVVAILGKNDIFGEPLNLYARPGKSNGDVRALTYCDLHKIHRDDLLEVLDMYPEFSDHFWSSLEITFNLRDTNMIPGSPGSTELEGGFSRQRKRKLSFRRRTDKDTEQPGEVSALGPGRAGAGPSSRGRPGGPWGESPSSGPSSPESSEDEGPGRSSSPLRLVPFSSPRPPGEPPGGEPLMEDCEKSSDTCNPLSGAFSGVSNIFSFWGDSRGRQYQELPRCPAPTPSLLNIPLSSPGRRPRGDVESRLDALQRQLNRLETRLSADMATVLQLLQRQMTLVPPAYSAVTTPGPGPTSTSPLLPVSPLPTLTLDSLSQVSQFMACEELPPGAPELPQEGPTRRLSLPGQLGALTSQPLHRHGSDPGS
Regarding `O=C(NCCN1CCCCC1)Nc1ccc(F)cc1`, the “hERG current change (%, negative = inhibition) at 10uM” value was determined as -13.1%.
As to `CCCN1C(=O)CC(C(=O)OC)=C1C`, the “hERG current change (%, negative = inhibition) at 10uM” value amounted to 12.9%.
For the compound `C=C[C@@]12CN(C)[C@H]3[C@H]1[C@@]1(C(=O)Nc4ccccc41)C1CC2[C@@H]3CO1`, the “hERG current change (%, negative = inhibition) at 10uM” value came out at 13%.
To `CCOC(=O)N1CCN(CCC(=O)Nc2cccc(C)c2)CC1.Cl` belongs 1.45%.
To `CCS(=O)(=O)N1CCN(C(=O)c2cccc3ccccc23)CC1` belongs 12.8%; to `O=C(c1cc(COc2ccc(F)cc2F)on1)N1CCN(C2CCCC2)C(=O)C1`, -25.8%; to `COc1ccc(OC)c(CN2CCCC(C(=O)c3ccccc3SC)C2)c1` (stereo not drawn), -75.9%.
Consider `CCCn1ncc(CN2CCC(Cc3cccc(F)c3)(C(=O)OCC)CC2)c1C`, for which the “hERG current change (%, negative = inhibition) at 10uM” value is reported as -59.7%.
To `CCOC(=O)N1CCC(N2CCCC(C(=O)c3cc(C)c(OC)c(C)c3)C2)CC1` (stereo not drawn) belongs -57.3%.
Consider `O=C1c2ccccc2S(=O)(=O)c2cc(C(=O)N3CCCC3)ccc21`, for which the “hERG current change (%, negative = inhibition) at 10uM” value is given as -1.93%.
Consider `CCS(=O)(=O)n1nc(-c2ccccc2)nc1NCc1ccco1`, for which the “hERG current change (%, negative = inhibition) at 10uM” value is given as -29.9%.
The result for `COc1ccc2ccccc2c1CNC(C)c1ccccc1.O=C(O)C(=O)O` (stereo not drawn) reads -44.4%; that for `COc1ccc(CC2(CO)CCN(S(=O)(=O)c3c(C)nn(C)c3Cl)CC2)cc1`, 14.7%; that for `Cc1ccc(C(=O)O/N=C(\N)Cc2ccc([N+](=O)[O-])cc2)c(Cl)c1`, -46.3%.
To `CCN1CCN(c2nc(N)c([N+](=O)[O-])c(Nc3ccc(C)cc3)n2)CC1` belongs -68.9%; to `OCCC1CN(Cc2cccc(OC3CCCC3)c2)CCN1Cc1ccsc1` (stereo not drawn), -70%; to `CC(C)(C)c1ccc(OCCC(=O)Nc2cccc(S(=O)(=O)N3CCCCC3)c2)cc1`, 16.4%.
For the compound `Cc1cc(/C=C(\C#N)C(=O)NCCc2c[nH]c3ccccc23)c(C)n1C`, the “hERG current change (%, negative = inhibition) at 10uM” value is recorded as 3.85%.
To `CCOc1ccc(/C=N/NC(=O)c2ccccc2C)cc1CN1CC2CC(C1)c1cccc(=O)n1C2` (stereo not drawn) belongs -26.8%; to `c1cc2c(cc1C1CCCCC1)c1c3n2CCN=C3CCC1`, -33.9%.
To `O=C(O)[C@@H](O)c1ccccc1` belongs 6.63%.
Consider `COc1ccccc1N1CCN(C(=O)c2ccc(-c3ccc(Cl)cc3)o2)CC1`, for which the “hERG current change (%, negative = inhibition) at 10uM” value turned out to be -7.22%.
To `Cc1nn(-c2ccccc2)c(N)c1Sc1ccccc1[N+](=O)[O-]` belongs -26.7%.
The result for `O=c1[nH]c(C2CCN(S(=O)(=O)c3ccc(F)cc3)CC2)nc2c1nnn2Cc1ccc2c(c1)OCCO2` reads 11.1%; that for `CCCCCCCN=CC1=C(O)CC(c2ccccc2)CC1=O` (stereo not drawn), -6.52%.
To `CCOC(=O)CSc1nc2ccccc2c(=O)n1CC1CCCO1` (stereo not drawn) belongs -6.58%.
Turning to `O=C(NCc1csc2ccccc12)Nc1cc(Cl)cc(Cl)c1`, the “hERG current change (%, negative = inhibition) at 10uM” value is 13.6%.
On to `Cc1ccnc(NCn2nnc3ccccc32)c1`, for which the “hERG current change (%, negative = inhibition) at 10uM” value is 7.69%.
The result for `Cc1ccc(CNC(=O)c2cc3c(=O)n4ccccc4nc3n(Cc3ccco3)c2=N)cc1` reads -75.5%.
The result for `COc1cc(OC)c2c(-c3ccccc3)cc(=O)oc2c1C(CCN1CCCC1)c1ccc2c(c1)OCO2` (stereo not drawn) reads -46.9%; that for `C=CCn1c(NCc2ccccc2OC)nc2ccccc21`, -18.9%.
To `COCCNc1nc(SCC(=O)N2CCN(c3ccccc3)CC2)nc2ccccc12` belongs -86.9%.
`CN(C)CCSCc1nnc2n1-c1ccc(Cl)cc1C(c1ccccc1Cl)=NC2.c1ccccc1`: the “hERG current change (%, negative = inhibition) at 10uM” value was -73.7%.
The result for `Cc1c(C(=O)Nc2ccncc2)sc2nc(-c3ccc(F)cc3)cn12` reads -8.24%; that for `CCN(CC)CCN(C(=O)c1ccc2c(c1)CCCC2)c1nc2ccc(OC)cc2s1.Cl`, -5.4%.
The result for `C/C(=N/NC(=O)c1ccco1)c1cccc(NC(=O)c2ccc(C)s2)c1` reads 1.1%; that for `COc1ccc(CNC(=O)c2cnc3cc(C)ccn3c2=O)cc1`, -8.79%.
To `CCn1nnnc1NCc1ccc(Cl)cc1` belongs 9.44%; to `Cc1cc2cc(CCNC(=O)c3cccc([N+](=O)[O-])c3)c(=O)[nH]c2cc1C`, -47.1%; to `CCOc1cccc2sc(N(CCN(C)C)C(=O)c3ccc4c(c3)OCCO4)nc12.Cl`, -53.5%.
Turning to `O=S(=O)(NCCCSc1ccccc1)c1ccccc1F`, the “hERG current change (%, negative = inhibition) at 10uM” value was -79.6%.
Turning to `O=C(NC1CCCCC1)C1CCN(c2nccs2)CC1`, the “hERG current change (%, negative = inhibition) at 10uM” value is recorded as 4.43%.
As to `O=C(C[n+]1cn(C(F)F)c2ccccc21)c1ccc(Br)cc1.[Br-]`, the “hERG current change (%, negative = inhibition) at 10uM” value is -9.95%.
The result for `COCCNC(=O)c1ccc2c(c1)S(=O)(=O)c1cc(Cl)ccc1C2=O` reads -3.38%; that for `COC(=O)C1=C(C)N=c2s/c(=C/c3cccs3)c(=O)n2C1c1cccs1` (stereo not drawn), -7.35%; that for `CN1CCN(c2nc(NCCOC34CC5CC(CC(C5)C3)C4)nc(OCC(F)(F)F)n2)CC1`, -60.8%.
The result for `CC1CCN(C(=S)Nc2ccc3nc4n(c(=O)c3c2)CCCCC4)CC1` reads -55.2%.
Regarding `CNC(=O)C(Sc1nc(C)nc2c1oc1ccccc12)C(C)=O` (stereo not drawn), the “hERG current change (%, negative = inhibition) at 10uM” value is given as 2.63%.
To `CCOc1ccc(NC(=S)N(CCCN2CCCC2)Cc2cccn2Cc2ccc(Cl)cc2)cc1` belongs -58.4%; to `COc1ccc(NC(=O)c2ccccc2NC(=O)C2CC=CCC2C(=O)O)cc1` (stereo not drawn), 15.6%.
As to `c1ccc(COCCN2CCN(CCOCc3ccccc3)CC2)cc1`, the “hERG current change (%, negative = inhibition) at 10uM” value was found to be -39.5%.
For the compound `COC(=O)c1ccccc1NC(=O)c1ccccc1OC`, the “hERG current change (%, negative = inhibition) at 10uM” value amounted to -23.1%.
To `COc1cc(C)c(CN2CCN(C(C)C(=O)NC(C)c3ccccc3)CC2)cc1OC` (stereo not drawn) belongs -18.3%; to `CO[C@@H]1[C@@H](O[C@@H]2O[C@H](C)[C@@H](O[C@H]3C[C@@](C)(OC(=O)CC(C)C)[C@@H](O)[C@H](C)O3)[C@H](N(C)C)[C@H]2O)[C@@H](CC=O)C[C@@H](C)[C@@H](O)C=CC=CC[C@@H](C)OC(=O)C[C@H]1OC(C)=O`, -6.51%; to `O=[N+]([O-])c1ccc(N2CCN(S(=O)(=O)c3ccccc3[N+](=O)[O-])CC2)cc1NCc1cccnc1`, -8.91%.
For `Cc1cc(C)nc(N(C#N)Cc2ccccc2Cl)n1`, the “hERG current change (%, negative = inhibition) at 10uM” value was 4.48%.
To `CCOc1cc(C(=O)OCC(=O)N(C)c2ccccc2)cc(OCC)c1OCC` belongs -17.6%; to `CCn1c2ccccc2c2cc(NC(=O)C(=O)NCC3CCCO3)ccc21` (stereo not drawn), -6.57%; to `O=C(Nc1ccccc1)C1CCN(C(=O)c2ccccc2)CC1`, 4.62%.
To `CC(C)Oc1ccc(C(=O)Nc2c3c(nn2-c2ccccc2)CS(=O)(=O)C3)cc1` belongs -65.9%; to `CCCCOc1ccc(C(=O)NCC(=O)NC(C)CCc2ccccc2)cc1` (stereo not drawn), -4.99%.
The result for `CN(C)c1ccc(C(=O)c2ccccc2C(=O)O)c(O)c1` reads 12.7%; that for `O=C(CCCc1ccccc1)N1CCN(c2ccc([N+](=O)[O-])cc2)CC1`, -64.7%.
With `CCc1ccc(NC(=S)N(Cc2cccnc2)Cc2ccco2)cc1`, the “hERG current change (%, negative = inhibition) at 10uM” value was -17.2%.
Regarding `COc1cc(NC(=O)CN2CCN(c3ccccc3F)CC2)cc(OC)c1`, the “hERG current change (%, negative = inhibition) at 10uM” value was found to be -10.2%.
The result for `COc1ccccc1N(C)S(=O)(=O)c1ccc(C(=O)NCC2CCCCC2)cc1` reads -3.05%; that for `NS(=O)(=O)c1cc(C(=O)O)cc(N2CCCC2)c1Oc1ccccc1`, 0.0774%.
To `Cc1ccc2nc(N3C(=O)C(O)=C(C(=O)c4ccc(C)o4)C3c3ccco3)sc2c1` (stereo not drawn) belongs 12.8%; to `O=C(CSc1ccc2c(c1)OCCO2)NCCc1ccc(Cl)cc1Cl`, -8.94%; to `O=C(CCC(=O)c1ccc(Br)cc1)Nc1ccc(F)cc1`, 23.7%.
For `CN(C)CCn1c2c(c(SCC(=O)Nc3ccccc3)nc1=O)CCCC2`, the “hERG current change (%, negative = inhibition) at 10uM” value is reported as -26.7%.
As for `CN=C1SC(C(=O)O)CC(=O)N1C` (stereo not drawn), the “hERG current change (%, negative = inhibition) at 10uM” value is given as 19.1%.
To `Fc1ccc(-c2csc(/C=C/c3ccc4c(c3)OCO4)n2)cc1` belongs 13.2%; to `C=CCc1cc(Cl)ccc1OCCCNC(C)C.O=C(O)C(=O)O`, -40.1%.
Turning to `FC(F)(F)c1ccccc1CN1CCC(Cc2ccccc2)CC1`, the “hERG current change (%, negative = inhibition) at 10uM” value is 12%.
To `COc1ccc(N(CC(=O)NC2CCCCC2)C(=O)CCCC(=O)Nc2ccccn2)cc1` belongs -65.9%.
The result for `Cc1sc2nc3c4ccccc4c(NCc4ccco4)nn3c(=O)c2c1C` reads -56.6%; that for `O=C(Oc1cc2oc(=O)cc(-c3ccccc3)c2cc1Cl)C1CCCCC1`, 4.05%; that for `Clc1ncccc1-c1nc2ccccc2n1Cc1ccccc1`, -33.5%.
To `Fc1ccc(Nc2nnns2)cc1` belongs 18.2%; to `Cc1cc(C)c(C(=O)O)c(Cl)n1`, 5.94%; to `CC1CCN(CC(O)COc2ccc(OCC(O)CN3CCC(C)CC3)cc2)CC1` (stereo not drawn), 3.84%.
In the case of `CN(C)CCN(C(=O)c1ccc(S(=O)(=O)N(C)CC2CCCO2)cc1)c1nc2cc3c(cc2s1)OCO3.Cl` (stereo not drawn), the “hERG current change (%, negative = inhibition) at 10uM” value is -43.2%.
The result for `COc1cccc(-n2nnnc2SCC(=O)NCc2ccco2)c1` reads -2.06%.
